Structures are written as SMILES. Values without a mark were called inactive. The source made the active and inactive calls.

The nature of the assay: yeast growth modulation, basal conditions, primary screen, YJM789 clinical isolate, OD600, 24 h (AID 1089).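 Further: growth of clinical yeast isolate S. cerevisiae YJM 789 seeded 1000 cells per well; test concentration not given here.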 Conditions: S. cerevisiae YJM789 growth, higher = more signal, called active from +8 up or from −8 down.
Consider `OB1C=CCC(CCc2ccccc2)O1` (stereo not given), for which the z-score was -1.95. `CCCCCCc1nc(-c2ccc(-c3ccc(Cl)c(Cl)c3)o2)c(C)c2c1[Si](C(C)C)(C(C)C)OC2`: the z-score was -0.972. In the case of `O=C1NC(=O)C2C1C=CC(C(O)C=Cc1ccc([N+](=O)[O-])cc1)N2Nc1ccc(Cl)cc1Cl` (stereo not given), the z-score is -0.17. The figure for `Cc1ccc(S(=O)(=O)N2C[C@@H](C(=O)O)[C@H](Sc3ccccc3)C[C@H]2c2ccccc2)cc1` is -0.552; for `COC(=O)[C@@]1(Cc2ccccc2)[C@H]2c3cc(C(=O)N(C)C)n(CCc4c[nH]c5ccc(O)cc45)c3C[C@H]2CN1C(=O)c1ccccc1` it is -1.09; for `C=CC[C@]1(C(N)=O)COC(c2ccc(OCCCO)cc2)=N1` it is 0.924. The value for `O=C(CS)NCCCCCNC(=O)[C@@H]1C[C@@H]2C(=O)NCC(=O)N2[C@@H]1c1ccc(O)cc1` was 0.118. `COc1cc(OC)c(C(O)C2C=CC3C(=O)NC(=O)C3N2Nc2ccccn2)cc1Br` (stereo not given): the z-score was -0.0137. On to `NC(=O)[C@@]1(Cc2ccccc2)N=C(c2ccc(OCCCO)cc2)O[C@H]1c1ccccc1`, for which the z-score was 3.21. The figure for `C=CCN1C(=O)[C@]2(O[C@H](CCO)[C@@H]([Si](C)(C)c3ccc(OC)cc3)[C@@H]2C)c2cc(N(C=O)c3ccccc3)ccc21` is 1.28; for `O=C(CS)NCCCCCNC(=O)[C@H]1C[C@H]2C(=O)NCC(=O)N2[C@H]1c1cccc(OCCO)c1` it is -0.881. The value for `CC(c1ccccc1)C(O)C1C=CC2C(=O)N(C)C(=O)C2N1NC(=O)OC(C)(C)C` (stereo not given) was 0.476; that for `CO[C@H]1O[C@H](CO)[C@@H](OC(=O)Nc2ccccc2)[C@@H]2OC(=O)[C@@H](Cc3ccc4ccccc4c3)C/C=C/C[C@H](Cc3ccc4ccccc4c3)C(=O)O[C@@H]12` was -1.38; that for `CCCC[C@@H]1C[C@H]1[C@@H](NC(=O)c1cccnc1)c1ccc(Cl)cc1` was -25 (active).

As for `[N-]=[N+]=NCc1ccccc1[C@@H]1OC(c2ccc(OCCCO)cc2)=N[C@]1(CCS(=O)(=O)c1ccccc1)C(N)=O`, the z-score is 1.16. Consider `COc1ccc(CCNC(=O)[C@@]2(c3ccc([N+](=O)[O-])cc3)CC(=O)N(CC34CC5CC(CC(C5)C3)C4)[C@@H]2c2ccc(CO)cc2I)cc1`, for which the z-score was 0.484. `COC(=O)[C@H](Cc1ccccc1)N[C@H](/C=C/C1CC1)[C@@H](O)Cc1ccccc1`: the z-score is -1.56. For the compound `COc1ccc(C(O)C2C=CC3C(=O)N(C)C(=O)C3N2N(c2ccccc2)c2ccccc2)c2ccccc12` (stereo not given), the z-score was 0.388. The value for `CC(C)(C)OC(=O)CC[C@]1(C(N)=O)N=C(c2ccc(OCCCO)cc2)O[C@H]1c1ccccc1` was 0.519. The figure for `COC(=O)[C@@]1(Cc2ccccc2)[C@H]2c3cc(C(=O)N(C)C)n(Cc4ccc(OC)c(OC)c4)c3C[C@H]2CN1C(=O)c1ccccc1` is -0.257; for `COCC(=C=CC[C@H](O)c1ccccc1OCCO)CCO` it is -0.594; for `[N-]=[N+]=NCc1ccccc1[C@@H]1OC(c2ccc(OCCCO)cc2)=N[C@]1(CCS(=O)(=O)c1ccccc1)C(=O)N1CCCCC1` it is -0.238.

`C=C(C)[C@@H]1CC=C(C(O)C2C=CC3C(=O)NC(=O)C3N2Nc2ccc(Cl)cc2Cl)CC1` (stereo not given in full): the z-score was -9.03 (active). `O=C(O)[C@H]1C[C@H]2C(=O)N3CCC[C@H]3C(=O)N2[C@H]1c1ccc(O)cc1`: the z-score is 0.428. The figure for `[N-]=[N+]=Nc1ccccc1C[C@]1(C(=O)NCC(O)CO)N=C(c2ccc(OCCCO)cc2)O[C@H]1c1ccccc1` (stereo not given in full) is 1.25; for `CC(C)OC(=O)C=C1C[C@@H](c2cccc(Cl)c2)O[C@@H](c2cccc(Cl)c2)O1` it is -0.338; for `COC(=O)[C@@]1(Cc2ccc(F)cc2)[C@H]2c3cc(C(=O)N(C)C)n(Cc4cc(C)n(C)n4)c3C[C@H]2CN1C(=O)c1ccccc1` it is 0.619. The figure for `[N-]=[N+]=NCc1ccccc1C[C@@]1(C(=O)NCC(O)CO)N=C(c2ccc(OCCCO)cc2)O[C@@H]1c1ccccc1` (stereo not given in full) is -0.213; for `COC(=O)[C@@]1(Cc2ccc(OC)cc2)[C@H]2c3cc(C(=O)N4CCCC4)n(CCc4ccc(O)c(O)c4)c3C[C@H]2CN1C(=O)c1ccccc1` it is -0.087; for `CC(c1ccccc1)C(O)C1C=CC2C(=O)N(c3ccccc3)C(=O)C2N1Nc1ccccc1` (stereo not given) it is 0.205.

Source of the values: PubChem BioAssay.
